This passage reports INHIBITION results from ChEMBL document CHEMBL4513216, “Probing the Open Global Health Chemical Diversity Library for Multistage-Active Starting Points for Next-Generation Antimalarials” (ACS Infect Dis, 2020).

Among all 65,000 compounds or so, about 2,100 (3.2%) showed an effect of 50% or more. The median lay at about -52%. The list comes from a sample in which strong results are over-represented; it also holds similar structures and randomly drawn compounds.

The test system of this test is Plasmodium falciparum. In words: Screen against P. falciparum Asexual Blood Stage (ABS), at 5uM. The format is functional, Dd2. The following applies: tested at 5 uM.
As to `CCc1ncc(CN(CCc2ccccc2)Cc2cccs2)cn1`, the INHIBITION is -80.9%.

On to `CN1CCN([C@@H]2CN(C(=O)c3ccnnc3)[C@@H]3CCCO[C@H]23)CC1`, for which the INHIBITION is -103%.

For the molecule `CN(C)[C@@H]1CCN(C(=O)Cc2cccs2)[C@H]1Cc1ccncc1`, the INHIBITION is recorded as -51.7%.

As to `Cc1cccc(CN2CCC3(CCCN(CC(=O)N(C)C)C3)C2)n1` (stereo not given), the INHIBITION is given as -47.6%.

Regarding `CN(C)[C@@H]1CCN(C(=O)Cc2cccs2)[C@H]1Cc1cnn(C)c1`, the INHIBITION is -4.87%.

For the molecule `c1ccc(O[C@H]2CC[C@H]3[C@H]2OCCN3Cc2nccs2)nc1`, the INHIBITION is given as -64.9%.

Take `CCC(CN1CCOCC1)n1cncc1-c1ccc2c(c1)CCN2CC` (stereo not given): the INHIBITION is on record as 94.5%.

As for `CN(C)CCN1CCCC12CCN(C(=O)c1ccncc1)CC2`, the INHIBITION is -98.9%.

For `CCCS(=O)(=O)CC(=O)N1CCCC1c1noc(C2CC2)n1` (stereo not given), the INHIBITION is listed as -40.7%.

As for `CCn1cncc1Cn1ncc2ccccc2c1=O`, the INHIBITION is -114%.

For the molecule `Fc1ccc(C2(CNC3=NCCN3)CCCC2)cc1`, the INHIBITION is reported as 83.5%.

Regarding `Cc1cc(CN2C[C@@H]3CN(C(=O)c4ccsc4)CCO[C@@H]3C2)no1`, the INHIBITION stood at -12.1%.

For `CCCOc1ccccc1C(N)CC(C)C` (stereo not given), the INHIBITION was 75.1%.

Consider `Cc1cccc(CN2C(=O)C[C@H]3[C@@H]2CCN3Cc2cccs2)n1`, for which the INHIBITION is recorded as -76.6%.

Consider `Fc1ccccc1Cn1c(C2CCNCC2)cc2cccnc21`, for which the INHIBITION is reported as 88.7%.

Take `COc1nc(C)ccc1CNc1cc(N2CCCC2CO)ncn1` (stereo not given): the INHIBITION is -50.3%.

`CC(Cn1cccn1)NCc1ccc(Cl)s1` (stereo not given): the INHIBITION is -30.2%.

Regarding `c1cncc(OC[C@]23COC[C@H]2CN(Cc2cccs2)C3)c1`, the INHIBITION is listed as -51.7%.

Turning to `CC1CCCCN1C(=O)c1coc(COc2cccc3cnccc23)n1` (stereo not given), the INHIBITION was 86.5%.

On to `COCCO[C@@H]1C[C@H]2CN(C(=O)c3cccnc3)CCN2C1`, for which the INHIBITION is listed as -84.1%.

With `O=C(c1ccc(Cl)cc1-n1cnnn1)N1CCC2(CC1)OCCO2`, the INHIBITION is -52.7%.

In the case of `CN(C)C(=O)CN1CCN(c2ncccn2)[C@@H]2CS(=O)(=O)C[C@@H]21`, the INHIBITION is on record as -100%.

Regarding `Cc1nc(COC[C@H]2CC[C@H]3NCC[C@H]3O2)cs1`, the INHIBITION is reported as -29.9%.

As for `Cc1nn(C)c(C)c1CCn1cncc1-c1ccc2c(c1)CC(C)N2C` (stereo not given), the INHIBITION is recorded as 82.6%.

For the molecule `COc1cccc(CN2CCN3C(=O)NC[C@H]3C2)n1`, the INHIBITION is given as -90.1%.

In the case of `O=C(c1cc(-n2cccc2)ccc1Cl)N1CCC2(CC1)OCCO2`, the INHIBITION turned out to be -6.62%.

Regarding `Fc1cccnc1O[C@@H]1CN(Cc2ccccn2)[C@@H]2CCCO[C@@H]21`, the INHIBITION was -14%.

`CO[C@@H]1CCN(S(=O)(=O)N(C)C)[C@@H]2CN(Cc3cccnc3)C[C@@H]21`: the INHIBITION was -88.2%.

With `Cc1nc(NCCC23CCCN2CCC3)cc(C2CCNCC2)n1`, the INHIBITION was -50.1%.

Regarding `O=C1[C@H]2CN(Cc3ccoc3)C[C@H]2CN1Cc1ccncc1`, the INHIBITION is listed as -110%.

With `Cc1[nH]c2c(F)cccc2c1CC(=O)N1CCN(C2CCSCC2)CC1`, the INHIBITION is listed as -8.93%.

As to `O=C1O[C@@H]2CN(Cc3ccsc3)C[C@@H]2N1Cc1ccccn1`, the INHIBITION is recorded as -67.9%.

`COc1ccc(CC(C)Nc2cccc(F)c2)cc1` (stereo not given): the INHIBITION is reported as -65.5%.

Take `COCC1CC2(CCN(Cc3ccncc3)CC2)CN1C(C)C` (stereo not given): the INHIBITION was -68%.

In the case of `Cc1ccc(CN2C[C@@H]3CN(c4ncc(F)cn4)C[C@@H]3C2)cc1`, the INHIBITION amounted to -37%.

For the molecule `c1ccc(CO[C@H]2CC[C@H]3[C@H]2OCCN3Cc2nccs2)nc1`, the INHIBITION came out at -8.49%.

Take `Oc1cccc(CN2C[C@@H]3CC[C@H]2CN(Cc2ccncc2)C3)c1`: the INHIBITION came to -31.9%.

For `Cc1noc(CN2CC=C(c3cnn(C4CCS(=O)(=O)C4)c3)CC2)n1` (stereo not given), the INHIBITION is on record as -15.1%.

For `O=C(NC[C@]12COC[C@H]1CN(Cc1ccncc1)C2)c1ccno1`, the INHIBITION is listed as -67.3%.

`Cc1nc(CO[C@@H]2CC[C@H]3[C@H]2OCCN3Cc2cccnc2)cs1`: the INHIBITION was -22.1%.

As to `Cc1cccc(NC(=O)c2cccc(OCc3nnnn3C)c2)n1`, the INHIBITION amounted to 80.7%.

As to `COc1cc(C2SCC(=O)Nc3ccsc32)cc(OC)c1O` (stereo not given), the INHIBITION is listed as -46.5%.

In the case of `O=C1NC2(CCNCC2)CC1c1cccnc1` (stereo not given), the INHIBITION worked out at -11.2%.

On to `c1cncc(C(Cn2cnnc2)N2CCOCC2)c1` (stereo not given), for which the INHIBITION is on record as -88.3%.

Regarding `NC1(C(=O)NCC2CCCN(Cc3ccccc3F)C2)CCCC1` (stereo not given), the INHIBITION was 85.6%.

On to `COCCN(CCOC)C(=O)c1cn(C(C)(C)C)c2ncccc12`, for which the INHIBITION is given as -81.6%.

Consider `NC(=O)CN1CCCN(C(=O)COc2cccc(F)c2)CC1`, for which the INHIBITION was -58.7%.

As for `Cc1ccsc1CN(Cc1cccnc1)C1CC(C)(C)NC(C)(C)C1`, the INHIBITION came out at 81.4%.

`O=C1CSC(c2ccncc2)c2c[nH]nc2N1` (stereo not given): the INHIBITION is reported as -101%.

`O=C1[C@H]2CN(Cc3ccoc3)C[C@H]2CN1Cc1cccnc1`: the INHIBITION is recorded as -10%.
